# An excerpt weighted towards active compounds, which were near 3.9% of everything screened.
# CCHF vOTU inh-1 – CCHFV vOTU protease inhibitors, primary screen, biochemical, Pep-AMC substrate, fluorescence. AID 651958, 2012. inhibition, % at 11.5 µM. Crimean-Congo hemorrhagic fever virus L polyprotein viral ovarian tumor (vOTU) protease …. 0.55% of 370,000 active; in the data active = inhibition above about 30%; note: 0% = vehicle wells with enzyme and 100% = no enzyme wells
# BoNT A protease – BoNT/A light chain protease inhibitors, primary screen, biochemical, flow cytometry, MLPCN library. Botulinum neurotoxin type A light chain protease (Clostridium botulinum A str. ATCC 3502). multiplex microsphere protease substrate cleavage. inhibition, % at 10 µM. 0.17% of 360,000 active; in the data active = inhibition above about 30%; inconclusive = no clear call, values can overlap the other calls; note: plate controls were buffer without enzyme for full effect and enzyme alone for no effect
# Anthrax LF prot – Bacillus anthracis LF protease inhibitors, primary screen, biochemical, multiplex microsphere, MLPCN library | Lethal factor (Bacillus anthracis), P15917 | multiplex microsphere protease cleavage assay | inhibition, % at 10 µM | 0.12% of 360,000 active | AID 588501, 2011; in the data active = inhibition above about 30%; inconclusive = no clear call, values can overlap the other calls; note: plate controls were buffer without enzyme for full effect and enzyme alone for no effect
# Target sequence (P15917 whole entry, looked up): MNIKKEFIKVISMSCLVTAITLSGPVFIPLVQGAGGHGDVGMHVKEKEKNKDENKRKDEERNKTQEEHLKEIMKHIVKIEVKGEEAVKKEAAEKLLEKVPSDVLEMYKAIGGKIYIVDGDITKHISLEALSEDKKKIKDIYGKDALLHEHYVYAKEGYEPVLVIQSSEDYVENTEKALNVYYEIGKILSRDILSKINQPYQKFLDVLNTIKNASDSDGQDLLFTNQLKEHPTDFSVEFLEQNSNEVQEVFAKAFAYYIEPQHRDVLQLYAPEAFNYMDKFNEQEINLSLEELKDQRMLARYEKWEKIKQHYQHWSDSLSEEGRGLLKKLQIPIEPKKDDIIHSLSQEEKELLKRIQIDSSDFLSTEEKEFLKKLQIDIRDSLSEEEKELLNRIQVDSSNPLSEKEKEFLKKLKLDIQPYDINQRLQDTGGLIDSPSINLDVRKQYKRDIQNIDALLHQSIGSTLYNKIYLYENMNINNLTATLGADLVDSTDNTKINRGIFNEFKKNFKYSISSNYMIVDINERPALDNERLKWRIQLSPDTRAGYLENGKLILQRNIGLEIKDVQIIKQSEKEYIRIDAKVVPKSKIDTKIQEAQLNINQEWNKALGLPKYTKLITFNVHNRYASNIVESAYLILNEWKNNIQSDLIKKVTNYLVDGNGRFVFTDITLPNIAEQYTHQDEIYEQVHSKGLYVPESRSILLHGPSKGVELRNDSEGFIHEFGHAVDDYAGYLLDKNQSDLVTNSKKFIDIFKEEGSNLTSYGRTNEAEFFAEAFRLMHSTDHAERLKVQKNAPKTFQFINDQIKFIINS
# Bead autofluor – compound fluorescence in toxin protease inhibitor counterscreen | 3.1% of 360,000 active | fluorescence intensity (test concentration not listed) | compound autofluorescence counterscreen, microsphere flow cytometry; active compounds read high; in the data active = fluorescence intensity above about 16000; inconclusive = no clear call, values can overlap the other calls
# SARS 3CLpro inh – SARS-CoV 3CLpro protease inhibitors, primary screen, biochemical, quenched FRET. 0.14% of 290,000 active. recombinant SARS-CoV 3CLpro, quenched FRET peptide cleavage. inhibition, % at 6 µM. AID 1706, 2009. Replicase polyprotein 1ab (Severe acute respiratory syndrome coronavirus), P0C6X7; in the data active = inhibition above about 12%
# BoNT F protease – BoNT/F light chain protease inhibitors, primary screen, biochemical, flow cytometry, MLPCN library; Botulinum neurotoxin type F light chain protease (Clostridium botulinum); Multiplex microsphere protease cleavage assay; inhibition, % at 10 µM; 0.22% of 360,000 active; in the data active = inhibition above about 35%, passing the limit was not always enough; inconclusive = no clear call, values can overlap the other calls; note: plate controls were buffer without enzyme for full effect and enzyme alone for no effect
# BoNTA LC inh 1 – BoNT/A light chain protease inhibitors, confirmation, biochemical, flow cytometry, cherry pick 1. shares compounds with BoNT F protease. multiplex microsphere protease assay. inhibition, % at 10 µM. 3% of 720 active. AID 602139, 2011; in the data active = inhibition above about 32%
# BoNTF LC inh 1 – BoNT/F light chain protease inhibitors, confirmation, biochemical, flow cytometry, cherry pick 1; 720 tested, under 10 active; inhibition, % at 10 µM; shares compounds with BoNT F protease; multiplex microsphere protease cleavage assay; AID 602140, 2011
# LF protease CP1 – Bacillus anthracis LF protease inhibitors, confirmation, biochemical, multiplex microsphere, cherry pick 1; shares compounds with BoNT F protease; multiplex microsphere protease cleavage assay; inhibition, % at 10 µM; 720 tested, under 10 active
# BoNTA LC inh 2 – BoNT/A light chain protease inhibitors, confirmation, biochemical, flow cytometry, cherry pick 2; shares compounds with BoNT A protease; multiplex microsphere protease cleavage assay; inhibition, % at 10 µM; 10% of 150 active; in the data active = inhibition above about 24%
# LF protease CP2 – Bacillus anthracis LF protease inhibitors, confirmation, biochemical, multiplex microsphere | 7% of 150 active | inhibition, % at 10 µM | AID 602327, 2012 | shares compounds with BoNT A protease | multiplex microsphere protease cleavage assay; in the data active = inhibition above about 25%
# BoNTF LC inh 2 – BoNT/F light chain protease inhibitors, confirmation, biochemical, flow cytometry, cherry pick 2 | multiplex microsphere protease cleavage assay | inhibition, % at 10 µM | shares compounds with BoNT A protease | AID 602336, 2012 | 7% of 150 active; in the data active = inhibition above about 25%
# CCHF vOTU inh-2 – CCHFV vOTU protease inhibitors, confirmation, biochemical, Pep-AMC substrate, fluorescence; inhibition, % at 11.5 µM; shares compounds with CCHF vOTU inh-1; AID 686976, 2013; 17% of 1,900 active; Recombinant CCHFV vOTU; in the data active = inhibition above about 30%
# Active calls of the source: *; u = inconclusive; x = not tested or not shown. Unless noted, the rule behind the calls is not given here.
SMILES,CCHF vOTU inh-1,BoNT A protease,Anthrax LF prot,Bead autofluor,SARS 3CLpro inh,BoNT F protease,BoNTA LC inh 2,LF protease CP2,BoNTF LC inh 2,others
Cn1ccc2c(-c3cccc4ccccc34)cc3c(c21)C1CCC3C1 (centres undefined),-3,0,-13,4492,x,3,1,-3,-3,
Cc1cc2nc(-c3cccc(Br)c3)c(Cc3cccc(Cl)c3)n2c(C)c1Br,0,0,-5,5299,x,-8,12,3,45*,
O=C(Nc1ccc(CN2CCS(=O)(=O)CC2)cc1)c1ccc(C(F)(F)F)cc1,12,0,30*,3484,-7,-17,x,x,x,BoNTA LC inh 1=0;BoNTF LC inh 1=-8;LF protease CP1=-4
CCCCN(C)C(=O)c1ccc2c(c1)NC(=O)C(C)(C)O2,-3,x,x,x,x,x,x,x,x,
COc1ccc(Br)cc1C(=O)Nc1ccccc1N1CCCC1,-11,-2,-1,6629,x,-14,x,x,x,
CCN(CC)c1ccc2cc(S(=O)(=O)c3ccc(C)cc3)c(=O)oc2c1,-7,24,15,2271,-2,-5,5,5,2,
COc1ccccc1Cc1c(-c2ccc(F)cc2)nc2cc(C)c(Br)c(C)n12,0,1,9,6390,x,-20,25*,-4,21,
COc1ccccc1Cc1c(-c2ccccc2)nc2cc(C)c(Br)c(C)n12,9,1,7,4357,x,-3,3,-2,-3,
Cc1ccc(CN2CCCCC(NC(=O)Nc3cccc(F)c3)C2=O)cc1 (centres undefined),10,x,x,x,x,x,x,x,x,
Cc1nn(CCC#N)c(NC(=O)c2ccc(Cl)cc2)c1P(=O)(Nc1ccc([N+](=O)[O-])cc1)N1CCOCC1 (centres undefined),2,x,x,x,0,x,x,x,x,
O=C(CN1C(=O)c2cccc3cccc1c23)Nc1ccc2c(c1)OCO2,-1,1,-4,9101,1,-8,x,x,x,
CCSc1ncnc2c1sc1nc3c(cc12)COC(C)(C)C3,2,3,2,2577,2,36*,x,x,x,BoNTA LC inh 1=-1;BoNTF LC inh 1=-8;LF protease CP1=-4
CCCC#Cc1ccc(CC[C@H]2O[C@H]3CC[C@@H](CO)O[C@H]3C[C@H]2NC(=O)CN2CCOCC2)cc1,12,x,x,x,x,x,x,x,x,
CN[C@H]1C[C@H]2c3[nH]c4cccc(-c5cccc(F)c5)c4c3CCN2C(=O)[C@H]1[C@H](C)O,-10,x,x,x,x,x,x,x,x,
COc1ccc(NC(=O)c2cc(S(=O)(=O)N3CCCC3)ccc2C)cn1,0,12,45*,2946,x,73*,1,-2,-1,
Cc1c(C(=O)Nc2nccs2)sc2nc(-c3cccs3)cc(C(F)(F)F)c12,-4,39*,37*,14857,-2,11,x,x,x,BoNTA LC inh 1=12;BoNTF LC inh 1=-4;LF protease CP1=6
CCCCCCCCC(c1nc2cc(C)c(C)cc2[nH]1)n1c(=O)c(-c2ccccc2Br)nc2ccccc21 (centres undefined),-3,28,16,4821,x,7,28*,2,19,
O=C(Nc1ccc(S(=O)(=O)N2CCc3ccccc3C2)cc1)C1CCCO1 (centres undefined),-12,-1,-4,11273,6,-10,x,x,x,
CCCc1[nH]n(-c2nc3ccccc3s2)c(=O)c1C=NCCN1CCOCC1,-8,u,-7,15365,4,27,x,x,x,
Cn1ccc2c(-c3cncc4ccccc34)cc3c(c21)C1CCC3C1 (centres undefined),-5,48*,30*,3532,x,0,10,10,4,
O=C(NC1CCCCC1)N(CCO)Cc1cc2cc3c(cc2[nH]c1=O)OCCO3,-31,-2,6,10706,2,1,x,x,x,
CC1(C)NC(=O)N(CCCCOc2ccc(Br)cc2Cl)C1=O,7,-4,2,u,4,-16,x,x,x,
COc1ccc2c(c1)CN1CN(Cc3ccc(F)cc3)S(=O)(=O)CC21 (centres undefined),4,x,x,x,x,x,x,x,x,
Cc1ccc(SCC(=O)N2CCN(c3ccccn3)CC2)cc1,2,0,-2,4255,2,6,x,x,x,
CCOc1ccccc1OCC(=O)OCC(=O)c1c(C)[nH]c2ccccc12,8,3,0,4284,x,14,1,-1,2,
SMILES,CCHF vOTU inh-1,BoNT A protease,Anthrax LF prot,Bead autofluor,SARS 3CLpro inh,BoNT F protease,BoNTA LC inh 2,LF protease CP2,BoNTF LC inh 2,others
COc1ccc2c(n1)Sc1nc3ccccc3nc1N2,59*,30*,5,4878,-4,1,x,x,x,BoNTA LC inh 1=9;BoNTF LC inh 1=-5;LF protease CP1=2;CCHF vOTU inh-2=-2
C/C(=N\NC(=O)c1cccc(Cl)c1)c1cccc(NC(=O)C(C)C)c1,2,1,0,3051,5,8,x,x,x,
CC(=O)Nc1nc2ncccn2c1-c1ccccc1,-37,x,x,x,x,x,x,x,x,
COc1ccc(C=Nn2c(-c3ccccc3F)n[nH]c2=S)cc1OCc1ccccc1,19,x,x,x,x,x,x,x,x,
CCCCC(c1nc2ccccc2[nH]1)n1c(=O)c(-c2ccccc2)nc2cc(C)c(C)cc21 (centres undefined),-5,30*,34*,3875,x,5,11,8,11,
Cc1ccc(-n2c(SCC(=O)Nc3ccc4c(c3)OCCO4)nnc2-c2cnccn2)cc1,-3,x,x,x,x,x,x,x,x,
COc1ccc2nc(C)cc(Nc3ccc(C(=O)O)cc3)c2c1,x,-2,-3,3557,-2,39*,x,x,x,BoNTA LC inh 1=-1;BoNTF LC inh 1=-3;LF protease CP1=2
Cc1cccc(C(=O)OCC(=O)c2c(C)[nH]c3ccccc23)c1O,4,-1,-5,4168,x,2,0,1,1,
COc1ccccc1Cc1c(-c2ccc(C)cc2)nc2cc(C)c(Br)c(C)n12,12,2,4,4617,x,-2,10,7,19,

# Source: PubChem (several laboratories)
